# Measured values: PubChem BioAssay (NCATS)
# Inconclusive results are not listed. Where a call stands in place of a potency, no number is given. Calls of active or inactive are those of the source. Unless noted, calls follow the shape of the dose curve; as a rule, active = well fitted curve in the direction sought with a large enough effect; inconclusive = small, poorly fitted or top-dose-only effect, or another doubt; inactive = no such curve, though single readings can be large; an effect the other way counts as inactive or inconclusive.
# What was measured:
# [1] = target: Estrogen receptor (Homo sapiens) (UniProt P03372); test: qHTS assay for small molecule antagonists of estrogen receptor alpha signaling (AID 588513; active = well fitted curve in the direction sought with a large enough effect in the signal ratio, with a control signal flat, not every such curve was filed as active; the % refers to the signal ratio)
# Chain of Estrogen receptor (Homo sapiens) (P03372 whole entry, looked up): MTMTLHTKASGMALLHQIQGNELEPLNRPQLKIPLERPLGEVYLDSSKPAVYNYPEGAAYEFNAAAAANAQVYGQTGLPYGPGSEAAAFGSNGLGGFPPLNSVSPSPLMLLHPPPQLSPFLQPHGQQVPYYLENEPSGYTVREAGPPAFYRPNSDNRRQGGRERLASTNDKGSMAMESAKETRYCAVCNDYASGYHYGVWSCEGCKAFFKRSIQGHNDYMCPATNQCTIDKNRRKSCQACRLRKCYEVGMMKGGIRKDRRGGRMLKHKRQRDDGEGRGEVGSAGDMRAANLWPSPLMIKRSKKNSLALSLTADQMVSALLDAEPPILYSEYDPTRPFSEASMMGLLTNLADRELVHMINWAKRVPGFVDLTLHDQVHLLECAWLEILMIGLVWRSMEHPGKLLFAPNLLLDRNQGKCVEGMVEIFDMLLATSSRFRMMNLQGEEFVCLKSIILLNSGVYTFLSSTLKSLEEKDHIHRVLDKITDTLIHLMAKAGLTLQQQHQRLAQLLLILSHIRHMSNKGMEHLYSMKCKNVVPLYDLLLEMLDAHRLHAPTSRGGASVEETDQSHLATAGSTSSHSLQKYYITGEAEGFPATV
# Summary of the method: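 ER-alpha-UAS-bla GripTite HEK 293 cells in medium with 2% charcoal/dextran-treated FBS were preincubated 4 h at 37 C, dosed with compound (1:2 titration), stimulated with 0.5nM 17-beta-estradiol for 18 h, then read by CCF4 beta-lactamase fluorescence.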
# [2] = target: DNA dC->dU-editing enzyme APOBEC-3G (Homo sapiens) (UniProt Q9HC16); test: qHTS for inhibitors of Vif-A3G interactions: Validation (AID 588379)
# Chain of DNA dC->dU-editing enzyme APOBEC-3G (Homo sapiens) (Q9HC16 whole entry, looked up): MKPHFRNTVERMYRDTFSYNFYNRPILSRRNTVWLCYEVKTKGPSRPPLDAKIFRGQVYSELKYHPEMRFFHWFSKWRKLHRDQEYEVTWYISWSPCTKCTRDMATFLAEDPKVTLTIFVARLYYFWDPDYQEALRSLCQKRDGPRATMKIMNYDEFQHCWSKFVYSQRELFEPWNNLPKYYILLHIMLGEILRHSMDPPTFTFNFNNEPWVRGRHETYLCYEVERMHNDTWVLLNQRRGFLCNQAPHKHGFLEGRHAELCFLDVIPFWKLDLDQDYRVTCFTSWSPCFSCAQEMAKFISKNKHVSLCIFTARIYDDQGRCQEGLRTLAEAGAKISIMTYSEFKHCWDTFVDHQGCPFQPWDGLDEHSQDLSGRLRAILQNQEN
# Summary of the method: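 HeLa cells stably expressing Vif and A3G-eYFP, 700 cells/well, incubated overnight at 37 deg C, then exposed to compound overnight at 37 deg C. Inhibition of Vif-mediated degradation read as increased yellow fluorescence (Ex 488/Em 500-530) by laser-scanning cytometry.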
# [3] = Inducers of the Endoplasmic Reticulum Stress Response (ERSR) in human glioma: Validation (AID 504836)
# Summary of the method: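 ERSR induction read as luciferase luminescence (Bright-Glo, 10 min at room temperature) in stably transfected human U87-MG glioma cells exposed to compounds for 16 h, using GRP78 as sensor.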
structure (smiles),measurement,setting,value
Nc1ccc(Sc2ccc(N)cc2)cc1,Potency,[1],inactive
COCCOCCO,Potency,[1],inactive
O=c1cccc2n1CC1CNC[C@H]2C1,outcome,[2],inactive
Cc1cccc(-c2[nH]c(C(C)(C)C)nc2-c2ccc3nccnc3c2)n1,Potency,[3],inactive
